Screening results deposited in PubChem BioAssay by SRMLSC.
PMK inhibit – inhibitors of Streptococcus pneumoniae phosphomevalonate kinase; 65,000 tested, 0.49% active; inhibition, % at 10 µM; purified PMK, PK/LDH-coupled NADH absorbance 340 nm;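 active = top-ranked compounds by inhibition in the single 10 µM screen, taking a fixed number of the strongest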;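 note: 0% = full reaction with DMSO carrier and 100% = background rate without enzyme reaction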
A340 absorber – absorbance at 340 nm. compound absorbance at 340 nm, fold over control. fold change at 10 µM. 65,000 tested, under 10 active. AID 708;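 active = at 10 µM dose, initial 340 nm absorbance at least 2 fold that of control wells; inactive = change under 2 fold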;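 note: initial absorbance extrapolated from kinetic A340 decline of NADH oxidation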
NADH enzymes – inhibition of NAD/NADH coupling enzymes, library profiling; coupled PK/LDH NADH assays, four targets; IC50, µM (highest dose often 10 µM), for the others: at the highest dose inhibition; 65,000 tested, 0.02% active; AID 774;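 active = single-dose screening hits from any of four coupled enzyme assays that gave an IC50 when retested across doses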;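 note: the DPM-DC format reads NADH fluorescence rather than 340 nm absorbance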
Autofluor 339 – intrinsic fluorescence of library compounds, ex339/em460 – biochemical, MLSMR library, data from DPM-DC assay, artefact control, profiling panel; fluorescence fold increase at 10 µM; AID 709; 65,000 tested, 5.5% active; compound autofluorescence, ex339/em460 nm, NADH buffer; stronger effect = higher value; 1 = no-compound wells, NADH background;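 active = at 10 µM, mean starting fluorescence two-fold or more over control wells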;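 note: signal is the first read of a kinetic run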
Spn DPM-DC inh – inhibitors of Streptococcus pneumoniae diphosphomevalonate decarboxylase. 65,000 tested, 0.49% active. purified DPM-DC, PK/LDH coupled NADH fluorescence. calls only at 10 µM. AID 556;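 active = the 320 compounds with the highest percent inhibition in the single-dose primary screen, excluding strongly autofluorescent ones, cut at about 32% in these data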;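 note: kinetic rate of NADH fluorescence loss reporting ADP formed by the decarboxylase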
Spn MK inh – blocks S. pneumoniae mevalonate kinase; purified MK, PK/LDH-coupled NADH absorbance 340 nm; inhibition, % at 10 µM; 65,000 tested, 0.48% active;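 active = ranked among the strongest by inhibition in the single 10 µM screen, a fixed top-ranked set picked for dose follow-up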
Active calls of the source: *; i = inactive; / = no result given; + = active, no number. Most compounds without a hit are left out; they make up all but 6.3% or so of the library.

SMILES	PMK inhibit	A340 absorber	NADH enzymes	Autofluor 339	Spn DPM-DC inh	Spn MK inh
COc1ccccc1-c1nnc(Nc2nc3c(OC)cccc3s2)o1	13.0	1.25	9.0%	1.65	i	0.0
COc1ccccc1-c1cc(C(=O)Nc2ccc(F)cc2F)no1	11.0	1.04	8.0%	2.12*	i	12.0
O=C(COC(=O)CCNS(=O)(=O)c1ccc2c(c1)OCCO2)NC1CCCc2ccccc21 (stereo not given)	2.0	1.02	1.0%	1.09	i	0.0
Cc1cc(=O)[nH]c(SCc2nc3ncccn3c2Br)n1	0.0	1.03	4.0%	2.47*	/	6.0
CCOC(=O)Nc1cc2c(C)cc(=O)oc2cc1C	9.0	1.03	15.0%	3.6*	i	7.0
CCCn1c(-c2ccccc2)nc2c(=O)n(C)c(=O)[nH]c21	0.0	1.05	0.0%	2.19*	/	0.0
O=C(c1ccccc1F)N1CCC(N2CCCCCC2)CC1	0.0	1.05	10.0%	1.07	i	31.0
CCOC(=O)C1CCN(S(=O)(=O)c2ccc3c4c(cccc24)C(=O)N3)CC1	8.0	1.1	7.0%	2.12*	/	5.0
Cc1ccc2cc3c(NC(=O)c4ccco4)nn(C)c3nc2c1	6.0	1.07	17.0%	2.9*	+	9.0
COc1ccc(OC)c(N2C(=O)C(Cl)=C(N3CCCCC3)C2=O)c1	3.0	1.05	3.0%	1.09	i	5.0
CN(C)CCCN1C(=O)C(=O)/C(=C(/O)c2ccncc2)C1c1cccnc1 (stereo not given)	5.0	1.07	6.0%	1.08	i	12.0
COC(=O)c1cc2occc2n1CC(=O)Nc1ccc(OC)c(OC)c1OC	0.0	1.02	35.0%	1.04	+	22.0
Cc1nc2c3c(-c4ccccc4)nc(N4CCOCC4)nc3nn2c(C)c1CCC(=O)O	11.0	1.09	13.0%	3.69*	i	0.0
O=C(Nc1ccc(F)cc1)N(Cc1ccco1)Cc1cc2cc3c(cc2[nH]c1=O)OCO3	21.0	1	16.0%	2.69*	/	6.0
CCNc1cc2n(c(=O)n1)CCc1cc(OC)c(OC)cc1-2	0.0	1.17	6.0%	2.69*	i	1.0
CN(C)c1ccc(NC(=O)c2cc3c(=O)n4ccccc4nc3n2C)cc1	7.0	1.03	6.0%	1.66	i	8.0
Nc1nnc(Cc2ccc(Cl)cc2)s1	1.0	0.98	3.0%	0.99	i	9.0
CCCCCCNC(=O)C(C#N)c1nc2ccccc2nc1N1CCOCC1 (stereo not given)	13.0	1.03	8.0%	1.62	i	8.0
Cc1c(Cc2ccccc2)c(=O)oc2c(C)c(OCc3nn[nH]n3)ccc12	12.0	1.11	9.0%	3.85*	/	5.0
O=c1c2ccccc2c(C=NCCO)c(O)n1-c1ccccc1	0.0	1.11	0.0%	1.17	i	0.0
CC1SC(=NC(=O)c2ccco2)NC1=O (stereo not given)	26.0*	1.07	10.0%	1.08	i	4.0
Cc1ccc(C2CC(=O)NC3=C2C(=O)CCC3)cc1Br (stereo not given)	12.0	1.02	4.0%	1.15	i	1.0
O=S1(=O)C=C(Sc2nc3cc(Cl)ccc3o2)c2ccccc21	5.0	1.01	5.0%	1.12	i	9.0
CN(C)CCNC(=O)c1ccc2c(c1)N(Cc1ccc(F)cc1)CCS2	20.0	1.02	15.0%	2.05*	/	10.0
CCOC(=O)N1CCN(C(=O)C2CCN(S(=O)(=O)c3ccc(Br)s3)CC2)CC1	17.0	1.03	12.0%	0.96	i	8.0
CCN(CC)CCSc1nc(O)c(C(C)C)c(=O)[nH]1	25.0*	1.03	11.0%	1.07	i	2.0
Cc1ccc2c(c1)cc(CN(Cc1ccco1)S(=O)(=O)c1ccccc1)c1nnnn12	16.0	0.99	7.0%	1.06	i	0.0
CCOc1nc(-c2ccccc2)ccc1-c1noc(-c2cccnc2)n1	13.0	1.03	3.0%	1.87	/	0.0
Cc1onc(-c2ccccc2)c1C(=O)Nc1ccc2c(C)cc(=O)oc2c1	0.0	1.13	3.0%	2.22*	/	6.0
Nc1ccc2oc(CCc3ccccc3)nc2c1	12.0	0.97	9.0%	1.22	i	7.0
